Compound activity from PubChem.
M1 ag = human M1 muscarinic receptor agonism; P11229; 360,000 tested, 0.33% active; AID 588814; CHO-K1 hM1, Fluo-8 calcium fluorescence, agonist mode; 0% DMSO, 100% acetylcholine EC100; activation, % at 3 µM;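 active = activation above the run's mean compound activation plus 3 SD, cut at about 16% in these data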;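 also: peak over basal fluorescence ratio within a 140 s kinetic read after compound addition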
Target sequence (P11229 whole entry, looked up): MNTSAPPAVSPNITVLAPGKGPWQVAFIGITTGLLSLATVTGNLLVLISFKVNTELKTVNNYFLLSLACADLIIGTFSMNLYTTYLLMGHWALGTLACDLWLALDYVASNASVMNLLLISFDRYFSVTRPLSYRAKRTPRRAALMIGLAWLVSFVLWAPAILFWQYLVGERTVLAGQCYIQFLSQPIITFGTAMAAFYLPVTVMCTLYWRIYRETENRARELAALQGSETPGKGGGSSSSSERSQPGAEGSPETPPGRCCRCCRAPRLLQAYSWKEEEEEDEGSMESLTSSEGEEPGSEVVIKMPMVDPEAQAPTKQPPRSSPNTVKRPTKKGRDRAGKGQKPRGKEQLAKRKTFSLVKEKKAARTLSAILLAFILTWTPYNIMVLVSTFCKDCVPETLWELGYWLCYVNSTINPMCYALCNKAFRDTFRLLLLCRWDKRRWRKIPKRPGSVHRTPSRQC
M1 PAM parental = nonselective activator or artifact in parental CHO-K1 calcium assay | ATP EC20, Fluo-8 calcium fluorescence; 0% at ATP EC20, 100% at ATP max | activation, % at 3 µM | 360,000 tested, 0.02% active | AID 602247;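 active = activation above the run cutoff, the mean activation of all test compounds plus 3 SD, cut at about 40% in these data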;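 also: peak over basal fluorescence ratio in a 140 s read after ATP addition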
CHRM1 PAM = human CHRM1 positive allosteric modulation; P11229; CHO-K1 hM1, Fluo-8 calcium fluorescence, ACh EC20; 0% = ACh EC20, 100% = maximal ACh; activation, % at 3 µM; 360,000 tested, 0.088% active; AID 588819; in the data active = activation above about 19%, passing the limit was not always enough
M1 ag parental = nonselective activator or artifact in parental CHO-K1 cells; Fluo-8 calcium fluorescence; scaled to maximal ATP response, vehicle zero; activation, % at 3 µM; 360,000 tested, 0.48% active; AID 602248; in the data active = activation above about 15%;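 also: untransfected CHO-K1 host cells lacking M1 receptor as counterscreen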
CHO-K1 Ca antag = nonselective inhibitor or artifact in parental CHO-K1 cells; ATP-induced calcium, Fluo-8 fluorescence; inhibition, % at 3 µM; 360,000 tested, 0.6% active; AID 602250;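 active = inhibition above a per-plate cutoff, the plate's mean sample inhibition plus 3 SD, cut at about 24% in these data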;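 also: 0% = DMSO plus EC80 ATP and 100% = DMSO alone without ATP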
CHRM1 antagonist = antagonists of human M1 muscarinic receptor; CHO-K1 hM1, Fluo-8 calcium fluorescence, ACh EC80 antagonist; inhibition, % at 3 µM; 360,000 tested, 1.3% active; AID 588852;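 active = percent inhibition above its own plate's cutoff, namely the mean of that plate's compound wells plus 3 SD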;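 also: peak over basal fluorescence ratio during 140 s after agonist addition; 0% = ACh EC80 plus DMSO and 100% = DMSO alone without agonist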
Starred values were filed as active, the others as inactive; · = no result given. Only some compounds are listed: those with a hit (about 2.3% of all), similar ones and a draw of the others.

SMILES	M1 ag	M1 PAM parental	CHRM1 PAM	M1 ag parental	CHO-K1 Ca antag	CHRM1 antagonist
COc1ccc(-c2cn(-c3ccc(SC(F)F)cc3)c3[n+]2CCC3)cc1OC	-10	15	-9	0	-4	2
O=C(N/N=C/c1cc(Br)cc(Br)c1O)c1cccc(N2CCCC2=O)c1	-9	1	9	-1	34*	-2
[2H]c1c([2H])c([2H])c(C(=O)c2sc(N3CCCCCC3)nc2-c2ccccc2)c([2H])c1[2H]	-5	9	-19	0	-6	39*
CN1CC=C2C(C#N)=C(N)C(C#N)(C#N)C(CCc3ccccc3)C2C1 (configuration not stated)	-1	22	-4	2	-4	-2
CC(=O)c1c(C)[nH]c(C(=O)OCC(=O)Nc2ccc(Cl)cc2[N+](=O)[O-])c1C	-1	-8	-13	13	37*	34*
Fc1cccc(Nc2c3c(nc4ccccc24)CCC3)c1	-8	4	6	4	0	-12
Cc1noc(/C=C/c2ccco2)c1S(=O)(=O)N1CCC(C(=O)NC(C)c2ccccc2)CC1 (configuration not stated)	-5	-3	9	0	23	-11
COc1ccc(-c2csc(NC(C)=O)n2)cc1OC	-4	12	5	0	-6	-13
CC(=O)Nc1ccc(NC(=O)COC(=O)c2c3c(nc4ccccc24)CCN(Cc2ccccc2)C3)cc1	3	-9	-23	6	5	45*
O=C(NCC1CCCO1)Nc1ccc(Cl)cc1 (configuration not stated)	-3	18	8	1	-3	-12
CCN1CCN(c2ncc(C(=O)Nc3cc(Cl)c(OC)cc3OC)c3ccccc23)CC1	-12	24	-26	1	-15	34*
CCOc1ccc(-c2cnc3n2CCC3)cc1	-5	31	-6	0	-19	1
O=C(O)C(CCc1ccccc1)N1C(=O)c2ccccc2C1=O (configuration not stated)	-1	25	13	1	-11	-20
Cc1cccc(N2C(=O)c3cccc4c(N(C)CCO)ccc(c34)C2=O)c1	23*	-7	-14	20*	10	11
COC(=O)CCc1c(C)[nH]c(=S)[nH]c1=O	8	-3	21*	0	-6	-34
O=C(Nc1ccc(Cl)cc1)N1CCC(c2nc(-c3ccccc3Cl)no2)CC1	0	6	-17	6	10	20*
Cc1onc(-c2ccccc2)c1C(=O)N1CCN(c2ncccc2C(F)(F)F)CC1	-2	0	-1	5	-7	2
COc1ccc(C(CNc2ccc(C(F)(F)F)cn2)N(C)C)cc1OC (configuration not stated)	-11	7	4	3	-8	-9
COc1ccc(N)c2c1C(=O)c1ccccc1C2=O	-4	-14	7	0	1	-3
CCOc1ccc(S(=O)(=O)Nc2ccc(C(=O)N3CC(C)OC(C)C3)cc2)cc1 (configuration not stated)	33*	-20	-12	17*	4	14
Cc1cccc(NC(=O)c2nc[nH]c2C(=O)N2CCC(C)CC2)c1	-3	12	-2	-1	0	6
CCOC(=O)C1(CCOc2ccccc2)CCN(Cc2ccncc2)CC1	-13	1	-8	2	18	8
COCCNC(=O)C1(C)CCN(C(=O)c2ccc(SC(F)(F)F)cc2)C1 (configuration not stated)	-4	-10	-2	0	11	5
CCOC(=O)C1CCCN(Cc2cc(OC)c(O)c(OC)c2)C1 (configuration not stated)	42*	2	-15	0	-1	6
CC(C)n1c(O)c(N=NC(=O)c2ccccc2NS(=O)(=O)c2cccs2)c2ccccc21	-8	17	9	0	-3	-8
SMILES	M1 ag	M1 PAM parental	CHRM1 PAM	M1 ag parental	CHO-K1 Ca antag	CHRM1 antagonist
CCOC(=O)C1=C(C)S/C(=C\N(C)C)C1=O	8	8	8	0	3	-29
Cc1cccc(C(=O)NCC(=O)N2CCN(c3ccc(Cl)cc3)CC2)c1	0	12	1	16*	-13	3
Cc1nn(Cc2ccc(Cl)c(Cl)c2)c(C)c1NC(=O)c1cc(CC(C)C)on1	-8	8	-21	6	2	29*
COc1ccc(NC2=NCCC(=O)N2Cc2cccs2)cc1	-2	-4	10	-1	30*	-4
Cc1ccc(OCC(=O)Nc2nc(C)c(Cl)cc2Cl)c([N+](=O)[O-])n1	1	5	3	1	-14	-1
CCCCC(=O)N(C)c1c(CC)nc2c(OCC(=O)c3ccc(Cl)cc3Cl)cccn12	-7	18	-6	1	-8	-1
CCC(C)N(CCNC(=O)c1ccc2c(c1)NC(=O)c1ccccc1S2)C1CCCCC1 (configuration not stated)	-3	9	-23	7	-9	56*
CCCCc1ccc(NC(=O)CSc2nc(=O)n(CCN(CC)CC)c3c2CCC3)cc1	-7	-18	-20	0	-2	36*
O=C(Nc1ccccc1C(=O)N1CCCC1)c1ccccc1	16*	-14	5	0	15	16
O=c1nc2ccccc2c(NS(=O)(=O)c2ccccc2)n1-c1ccccc1	-1	-3	8	0	2	-7
CCN(CC)CCNC(=O)c1ccc(NC(=O)c2ccc(COc3ccccc3)cc2)cc1	-6	17	-24	2	-8	53*
CCn1nc(C(=O)OC(C(=O)c2c[nH]c3ccccc23)c2ccccc2)c2ccccc2c1=O (configuration not stated)	-2	20	3	1	-12	-4
COc1ccc(NS(=O)(=O)c2ccc(N3CCCC3)c(N)c2)cc1	-6	-9	-27	10	16	40*
O=C(CSc1nnc(SCc2ccccc2)s1)N/N=C/C=C\c1ccco1	-6	17	11	16*	9	-5
CCN(CC)c1ccc(/C=C(/C#N)c2nc3ccccc3[nH]2)c(OC(C)C)c1	55*	0	-41	13	9	64*
O=C1C2C3C=CC(C3)C2C(=O)N1c1ccc(N2CCN(c3ccccn3)CC2)c([N+](=O)[O-])c1 (configuration not stated)	1	-13	-17	14	20	39*
COc1cc(C2=NOC(C(=O)NCc3cccs3)C2)cc(OC)c1OC (configuration not stated)	1	-11	4	2	0	-4
CN(C)CCCN(C(=O)c1ccc2ccccc2c1)c1nc2cc3c(cc2s1)OCO3	-1	-4	-1	3	-8	2
CC(C)c1ccc2oc(-c3cc(N)ccc3O)nc2c1	-2	-6	-5	0	24*	9
FC(F)Sc1ccc(-n2cc(-c3ccccc3)[n+]3c2CCC3)cc1	-12	-13	-26	0	5	70*
Cc1ccccc1C(=NCCCN(C)C)c1ccccc1C	-15	19	-28	0	-3	77*
CCC1(c2ccc(F)cc2)NC(=O)N(CC(=O)Nc2ccc(N3CCCCC3)cc2)C1=O (configuration not stated)	17*	11	5	10	7	3
